# The list is not random: actives were taken first. Their share in the collection is about 7.4%.
# Rab9 prom act: activates the Rab9 promoter; Huh7 Rab9 promoter-luciferase reporter, luminescence, 24 h; Potency, µM (top dose mostly 9.22 µM), inactives show at the top dose activation, negative = inhibition, most hits filed as activators; 2.8% of 320,000 active; AID 485297; note: % of control where 0% means no effect; nearly all actives have a fitted effect of over 60% in size
#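 Cell-based reporter: Huh7 stable for Rab9 promoter-driven luciferase, plated in reduced-serum medium with 10% FBS at 1500 cells/well, compound-treated 24 h at 37 °C, luminescence read after 10 min reagent.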
# ELG1 genotox: genotoxicity induction in ELG1-luciferase HEK293T cells | 1.3% of 330,000 active | Potency, µM (titrated, usually from 46 µM), without a hit: at the highest dose activity change, positive = activation, hits mostly activators | HEK293T ELG1-luciferase reporter, luminescence, 16 h; note: % of control where 0% means no effect; nearly all actives have a fitted effect of over 60% in size
#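 After overnight (16 hr) compound treatment at 37 °C, ELG1-luciferase HEK293T cells were lysed with ONE-Glo; luminescence quantified 30 min later at room temperature.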
# NPC1 prom act: activates the NPC1 promoter. Huh7 NPC1 promoter luciferase reporter, 24 h. Potency, µM (doses to about 9.22 µM), for inactives: at the top dose activation, hits mostly activators. 2.4% of 320,000 active. AID 485313; note: % of control where 0% means no effect; nearly all actives have a fitted effect of over 60% in size
#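 NPC1 promoter–luciferase Huh7 cells; 24 h compound; luminescence.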
# FLuc counter: inhibits or activates purified firefly luciferase, miR-21 counter-screen; Potency, µM (doses to about 57.5 µM), without a hit: top-dose activity change, negative = inhibition, actives largely listed as inhibitors; purified FLuc, Km substrates, luminescence inhibition; 6.9% of 360,000 active; P08659;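 note: plate controls were vehicle for no effect and reference inhibitor for full effect; nearly all actives have a fitted effect of over 55% in size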
# Target sequence (P08659 whole entry, looked up): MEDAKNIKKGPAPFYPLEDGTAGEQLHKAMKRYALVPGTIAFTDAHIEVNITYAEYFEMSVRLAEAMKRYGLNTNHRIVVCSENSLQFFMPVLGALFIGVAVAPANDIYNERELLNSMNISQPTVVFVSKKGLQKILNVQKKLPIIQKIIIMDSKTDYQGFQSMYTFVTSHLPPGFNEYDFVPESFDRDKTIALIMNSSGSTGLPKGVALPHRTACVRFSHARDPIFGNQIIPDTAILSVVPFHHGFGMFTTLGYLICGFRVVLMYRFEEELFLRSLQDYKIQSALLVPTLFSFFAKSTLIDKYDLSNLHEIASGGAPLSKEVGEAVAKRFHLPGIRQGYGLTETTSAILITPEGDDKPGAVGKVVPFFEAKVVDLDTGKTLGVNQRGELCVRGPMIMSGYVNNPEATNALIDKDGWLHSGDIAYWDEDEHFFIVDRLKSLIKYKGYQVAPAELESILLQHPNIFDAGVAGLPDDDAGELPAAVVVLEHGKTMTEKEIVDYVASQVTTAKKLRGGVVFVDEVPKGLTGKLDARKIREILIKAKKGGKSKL
#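 Purified P. pyralis luciferase, 10 nM final, with Km-level 10 uM D-luciferin and 10 uM ATP in 50 mM Tris acetate pH 7.5, 10 mM Mg acetate, 0.01% Tween-20, 0.05% BSA; 6-point qHTS titration about 60 µM downward; luminescence read.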
# SMN2 splice up: enhancers of SMN2 splice variant expression. HEK293 SMN2-luciferase splicing reporter, luminescence, 30-36 h. Potency, µM (top dose mostly 46.1 µM), for the others: at the highest dose activity change, positive = activation, most hits filed as activators. 2.8% of 210,000 active. AID 1458; note: % of control where 0% means no effect; nearly all actives have a fitted effect of over 55% in size
#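 HEK293 cells carry an SMN2 […]–luciferase reporter in which exon 7 inclusion puts luciferase in frame. Cells were plated 10-12 h before compound addition, then incubated 30-36 h at 37C. ONE-Glo luminescence was read; sodium butyrate at 4.5 mM final served as control.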
# * marks the source's active call; other numbers are inactive results; ? = inconclusive; / = not tested or not shown; [ ] = dose if it differs, or a comment. Calls come from the whole dose curve; as a rule, active = well fitted curve in the direction sought with a large enough effect; inconclusive = small, poorly fitted or top-dose-only effect, or another doubt; inactive = no such curve, though single readings can be large; an effect the other way counts as inactive or inconclusive. Potency is the fitted concentration of half-maximal effect.
SMILES,Rab9 prom act,ELG1 genotox,NPC1 prom act,FLuc counter,SMN2 splice up
Cc1cc2nc(-c3ccc(SCC(=O)NC(C)C)nc3)[nH]c2cc1C,3.2µM*,8%,2.8µM*,2.1µM*,?
Cc1ccc2nc(-c3ccc(NS(=O)(=O)c4ccc(F)c(F)c4)cc3)sc2c1,1.6µM*,?,2.8µM*,1.2µM*,?
Cc1nc(NC(=O)/C=C/c2ccco2)sc1C,-6%,?,-4%,?,11µM*
O=C(Nc1ccc2c(c1)nc1n2CCSC1)c1ccco1,0.45µM*,?,0.32µM*,2.7µM*,-14%
Cc1ccc(/C=C/C(=O)NCCCc2ccccc2)cc1,-1%,-3%,1%,-26%,-10%
O=C(Nc1nnc(-c2ccccc2)s1)c1ccccc1F,1.1µM*,?,2.5µM*,11µM*,/
Cn1c(CCCOc2ccc(Cl)cc2Cl)nnc1SCC(=O)Nc1cccc(F)c1,11%,0%,0%,4.8µM*,-6%
COc1cccc(-c2cn3ncsc3n2)c1,/,/,/,15µM*,0%
O=C(c1cc2ccccc2c(=O)o1)N1CCCCCC1,13%,15%,1%,24µM*,2%
COc1ccc(C(=O)O)cc1NC(=S)NC(=O)c1ccc(-c2ccc(Cl)cc2)o1,1%,11%,-1%,13µM*,-14%
NC(=O)C1CCN(c2oc(/C=C/c3ccccc3)nc2S(=O)(=O)c2ccccc2)CC1,-2%,1%,-3%,-1%,/
O=C(CNC(=O)c1cccs1)c1ccc(F)cc1,0.56µM*,?,0.5µM*,4.8µM*,6.3µM*
COc1ccc(C(=O)N(Cc2ccccc2)c2cccc(C)c2)cc1,?,15µM*,?,-1%,/
Fc1ccc(-c2ccc(CNCc3ccccn3)o2)cc1,5%,?,27%,24µM*,/
O=C(Nc1ccc(Cl)cc1F)C1CC1c1ccccc1 (stereo not drawn),24%,13%,20%,?,/
CC(C)CN(C(=O)C1CSC2(C)CCC(=O)N12)c1c(N)n(Cc2ccccc2)c(=O)[nH]c1=O (stereo not drawn),-4%,-7%,0%,4%,/
COc1cccc(C(=O)N=c2sc3cc(S(C)(=O)=O)ccc3n2C)c1,3.5µM*,?,?,-14%,7%
Cn1cccc1C(=O)OCC(=O)NCc1ccc2c(c1)OCO2,0%,5%,-3%,/,/
CCC(=O)Nc1cccc(-n2nnnc2SCC(=O)N2CCCCC2)c1,?,9%,15%,-21%,7%
COc1ccccc1-c1coc2cc(OC(=O)/C=C/c3ccccc3)ccc2c1=O,1%,5%,0%,0%,22%
CCCCC1CCC(C(=O)N(CCOC)c2c(N)n(CC(C)C)c(=O)[nH]c2=O)CC1 (stereo not drawn),-6%,5%,1%,0%,/
O=C(NCCN1CCOCC1)C(=O)NCC1OCCCN1S(=O)(=O)c1cc(F)ccc1F (stereo not drawn),12%,-4%,0%,1%,/
CCOC(=O)c1c(NC(=O)c2cc(C)oc2C)sc(C(=O)Nc2ccc(Cl)cc2)c1C,29%,14%,23%,17µM*,-2%
C(=N\Nc1nc(Nc2ccccc2)nc(N2CCCCC2)n1)/c1ccco1,26%,-11%,5%,6µM*,/
COc1ccc(-c2nc(CSCC(=O)NCCCN3CCCC3=O)c(C)o2)cc1OC,0%,4%,-5%,0%,/
SMILES,Rab9 prom act,ELG1 genotox,NPC1 prom act,FLuc counter,SMN2 splice up
COc1cccc(NC(=O)CSc2nnc(NC(=O)c3ccco3)s2)c1,17%,17%,14%,24µM*,/
CCC/C(=N/NC(=O)c1ccc2c(c1)OCO2)c1cccs1,?,13%,13%,17µM*,20µM*
CCOc1ccccc1CNC(=O)C1CCN(c2nnc(-n3c(C)ccc3C)s2)CC1,/,/,/,4%,/
Cc1ccc(C(=O)OCC(=O)c2c[nH]c3ccccc23)cc1S(=O)(=O)N1CCOCC1,1%,1%,-2%,1%,/
N/C(=N\OC(=O)Cc1cccs1)c1ccc(Br)cc1,16%,?,-2%,19µM*,2%
CC(=O)N1CCC2(CC1)CN(Cc1ccc(C#N)cc1)C2,/,/,/,/,5%
N/C(=N\OC(=O)c1ccc(Cl)cc1Cl)c1ccncc1,1.8µM*,9.2µM*,1.6µM*,1.9µM*,/
COc1cc(/C=C2\SC(=S)N(NC(=O)c3cccnc3)C2=O)ccc1O,-1%,-2%,-1%,17µM*,/
N/C(=N\OC(=O)c1ccc(Cl)c(Cl)c1)c1cccc(CSc2ccccn2)c1,?,?,?,8.5µM*,/
COc1ccccc1NC(=S)N1CCC(C(=O)c2ccc(F)cc2)CC1,-3%,0%,1%,0%,-1%
O=C(CSC(=S)N1CCCC1)c1ccccc1,0.4µM*,0.58µM*,0.63µM*,1.1µM*,/
N#CC1=C2SC=C(c3ccc(Br)cc3)N2CCCC1=O,1.6µM*,19%,?,5.4µM*,16µM*
Cc1cccc(-n2ncc3c(Nc4ccc(F)cc4)ncnc32)c1,2.5µM*,15µM*,?,?,11µM*
c1ccc(-n2ncc3c(NC4CCCCCC4)ncnc32)cc1,1.8µM*,?,1.8µM*,2.7µM*,/
Cc1ccc(NC(=S)N2CCCC(c3nc4ccccc4[nH]3)C2)cc1 (stereo not drawn),-1%,0%,0%,-10%,-1%
CC/C=C(\NC(C)=O)c1ccccc1,1%,3%,-4%,-8%,/
O=C(Nc1ccc2c(c1)OCO2)C(=O)c1c[nH]c2ccccc12,0.71µM*,1.8µM*,0.4µM*,0.67µM*,/
CCc1ccc(NC(=O)C(=O)NCc2ccccn2)cc1,3.5µM*,?,?,19µM*,/
COC(=O)c1ccccc1NC(=O)C1CCCN(C(=O)c2cnn(-c3ccc(F)cc3)c2-n2cccc2)C1 (stereo not drawn),/,/,/,-11%,/

# Compound activity (PubChem)
